# From PubChem BioAssay (EPA / NIEHS)
# Where “and” joins values, the source holds several entries; their conditions need not be identical. Equal values may be shown once. Results filed as inconclusive are left out. The source holds several records for some structures; these can differ, active in one and inactive in another. Calls of active or inactive are those of the source. Rule for the calls, unless noted: active = hit-call score of the fitted dose curve at least 0.9, where 1 is the maximum; inactive = score below 0.9.
# What was measured:
# [1] = target: Nuclear respiratory factor 1 (Homo sapiens) (UniProt Q16656); assay: ATG_NRF1_CIS: Attagene CIS-FACTORIAL HepG2 Assay for human Nuclear Respiratory Factor 1 (NRF1) Orphan Gene (AID 2282987); conditions: HepG2 NRF1 cis-element reporter, Attagene multiplex; actives raise or lower the signal
# In short: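 Endogenous NRF1-driven reporter transcription measured in transiently transfected human HepG2 liver cells. Readout: reporter mRNA by RT-PCR and capillary electrophoresis with fluorescence detection, 24 h post-dosing. Gain or loss of signal fitted relative to DMSO baseline.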
# [2] = target: Myc proto-oncogene protein (Homo sapiens) (UniProt P01106); assay: ATG_Myc_CIS: Attagene CIS-FACTORIAL HepG2 Assay for human Myelocytomatosis (Myc) Proto-Oncogene Transcription Factor (AID 2282990); conditions: HepG2, Attagene cis-reporter transcription factor activity; actives raise or lower the signal
# In short: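 HepG2 cells transiently transfected with multiple cis-promoter-driven reporter transcription units, so endogenous TF activity is read. After 24 h compound exposure, reporter mRNA was quantified by RT-PCR, 6-FAM labelling, HpaI digestion and capillary electrophoresis; bidirectional fit versus DMSO.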
# [3] = ATG_NF_kB_CIS: Attagene CIS-FACTORIAL HepG2 Assay for human Nuclear Factor Kappa B (NF-kB) (AID 2282991); conditions: HepG2 Attagene cis-factorial NF-kB reporter mRNA; actives raise or lower the signal
# In short: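 Read-out: reporter transcript levels quantified by RT-PCR plus capillary electrophoresis of 6-FAM-labelled, HpaI-cut fragments. Transfected HepG2 cells, 24 h compound exposure, endogenous NF-kB-driven cis element; gain or loss scored versus DMSO.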
# [4] = ATG_NRF2_ARE_CIS: Attagene CIS-FACTORIAL HepG2 Assay for human Nuclear Factor Erythroid 2 Related Factor 2 (NFR2) response to Antioxidant Response Elements (ARE) (AID 2282992); conditions: HepG2 Attagene ARE/NRF2 reporter, transcription factor activity; actives raise or lower the signal
# In short: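 Readout: reporter mRNA quantified by RT-PCR plus FAM-labelled primer extension, HpaI digestion and capillary electrophoresis, 24 h after dosing transfected HepG2 cells. Gain or loss of signal is fitted bidirectionally against DMSO baseline.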
# [5] = ATG_Oct_MLP_CIS: Attagene CIS-FACTORIAL HepG2 Assay for human Octamer-Binding Transcription Factor (Oct) (AID 2282993); conditions: HepG2 Attagene cis-factorial Oct reporter, mRNA; actives raise or lower the signal
# In short: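 After 24 h compound exposure, transfected HepG2 cells were lysed for total RNA; reporter-specific cDNA was PCR-amplified, fluorescently labelled and sized by capillary electrophoresis. Bidirectional curve fitting used DMSO as baseline.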
# [6] = BSK_3C_TissueFactor: BioMAP Diversity Plus: 3C Assay for Tissue Factor Biomarker Activity (AID 2282997); conditions: BioMAP 3C HUVEC, tissue factor biomarker readout; actives raise or lower the signal
# In short: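 HUVEC, 3C system, 24 h post-dose; Tissue Factor by ELISA; bidirectional fit vs DMSO baseline.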
# [7] = BSK_3C_uPAR: BioMAP Diversity Plus: 3C Assay for Urokinase-type plasminogen activator receptor (uPAR) Biomarker Activity (AID 2282998); conditions: BioMAP 3C HUVEC, uPAR biomarker ELISA; actives raise or lower the signal
# In short: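 Values derive from bidirectional curve fitting relative to DMSO, which served as baseline of activity. uPAR was measured by ELISA in human umbilical vein endothelial primary cultures 24 h after compound addition.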
# [8] = BSK_3C_VCAM1: BioMAP Diversity Plus: 3C Assay for Vascular cell adhesion molecule 1 (VCAM1) Biomarker Activity (AID 2282999); conditions: BioMAP 3C HUVEC, VCAM1 ELISA, cytokine-stimulated; actives raise or lower the signal
# In short: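 Vascular primary endothelium (human umbilical vein) was exposed to chemicals and assayed 24 h later. VCAM-1 levels came from ELISA, with DMSO serving as baseline for bidirectional fitting.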
# [9] = BSK_4H_Eotaxin3: BioMAP Diversity Plus: 4H Assay for Eotaxin 3 Biomarker Activity (AID 2283000); conditions: primary human endothelial cells (HUVEC); actives raise or lower the signal;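 for outcome: CCL26 protein level quantified by ELISA in parallel with SRB cytotoxicity check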
# In short: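 Readout is Eotaxin-3 (CCL26) level by ELISA in primary human umbilical vein endothelial cells harvested 24 h after chemical exposure; activity fitted in both directions against DMSO control.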
# [10] = target: human Peroxisome Proliferator-activated Receptor alpha (PPARa), PPARA (gene 5465) (UniProt Q07869); assay: ATG_PPARa_TRANS: Attagene TRANS-FACTORIAL HepG2 Assay for human Peroxisome Proliferator-activated Receptor alpha (PPARa) (AID 2283001; active = hit-call score of the fitted dose curve at least 0.9, where 1 is the maximum;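 for AC50: potency for gain of reporter signal over DMSO so agonist or activator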)
# In short: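 Cells (HepG2) are transfected with multiple reporter transcription units, exposed to chemical for 24 h, then total RNA is reverse-transcribed and amplified. Labelled products are quantified by capillary electrophoresis; induction is referenced to DMSO.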
# [11] = target: human Peroxisome Proliferator-activated Receptor delta (PPARd), PPARD (gene 5467) (UniProt Q03181); assay: ATG_PPARd_TRANS: Attagene TRANS-FACTORIAL HepG2 Assay for human Peroxisome Proliferator-activated Receptor delta (PPARd) (AID 2283002; active = hit-call score of the fitted dose curve at least 0.9, where 1 is the maximum)
# In short: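 HepG2 cells transiently transfected with multiplexed GAL4-UAS reporter units and exogenous chimeric NR-Gal4 proteins; 24 h compound exposure. Reporter mRNA measured by RT-PCR, 6-FAM labelling, HpaI digestion and capillary electrophoresis; gain of signal versus DMSO.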
# [12] = read-out: Intercellular Adhesion Molecule 1 (ICAM1), ICAM1 (gene 3383); assay: BSK_3C_ICAM1: BioMAP Diversity Plus: 3C Assay for Intercellular Adhesion Molecule 1 (ICAM1) Biomarker Activity (AID 2283003); conditions: primary human endothelial cells (HUVEC); actives raise or lower the signal
# In short: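 Chemicals are dosed onto primary human umbilical vein endothelium (3C system). After 24 h, ICAM-1 is measured by ELISA, and responses are fitted bidirectionally relative to DMSO.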
# [13] = BSK_3C_Proliferation: Cell Proliferation Assessment in the BioMAP Diversity Plus: 3C Assay (AID 2283006); conditions: primary human endothelial cells (HUVEC);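 for AC50: potency may reflect either rise or fall in cell number versus DMSO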
# In short: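 Cells (human umbilical vein endothelial, sub-confluent) receive test chemical; after 48 h they are fixed in 10% trichloroacetic acid, stained with 0.1% SRB and read at 560 nm. Activity is referenced to DMSO, fitting increases and decreases.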
# [14] = target: Peroxisome proliferator-activated receptor gamma (Homo sapiens) (UniProt P37231); assay: ATG_PPARg_TRANS: Attagene TRANS-FACTORIAL HepG2 Assay for human Peroxisome Proliferator-activated Receptor-gamma (PPARg) (AID 2283007; active = hit-call score of the fitted dose curve at least 0.9, where 1 is the maximum)
# In short: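 Read-out: reporter mRNA induction, detected by fluorescence after RT-PCR and capillary electrophoresis. Transiently transfected human HepG2 liver cells carrying a chimeric NR-Gal4 construct were dosed for 24 h; activity was fitted upward relative to DMSO.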
# [15] = target: Nuclear receptor subfamily 1 group I member 2 (Homo sapiens) (UniProt O75469); assay: ATG_PXR_TRANS: Attagene TRANS-FACTORIAL HepG2 Assay for human Pregnane X Receptor (PXR) (AID 2283008; active = hit-call score of the fitted dose curve at least 0.9, where 1 is the maximum)
# In short: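 Trans-factorial format: exogenous NR-Gal4 fusion activity, not endogenous factor, in transfected human HepG2 liver cells. After 24 h dosing, RNA isolated, reverse-transcribed, amplified and resolved by capillary electrophoresis; induction scored versus DMSO.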
# [16] = target: human Retinoic Acid Receptor gamma (RARg), RARG (gene 5916) (UniProt P13631); assay: ATG_RARg_TRANS: Attagene TRANS-FACTORIAL HepG2 Assay for human Retinoic Acid Receptor gamma (RARg) (AID 2283009; active = hit-call score of the fitted dose curve at least 0.9, where 1 is the maximum)
# In short: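 TRANS format measured activity of exogenous NR-GAL4 fusion (RARg) in transfected HepG2 liver cells after 24 h dosing. Induced reporter RNA was detected by RT-PCR/capillary electrophoresis fluorescence, analysed in the positive direction against DMSO.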
# [17] = ATG_NFI_CIS: Attagene CIS-FACTORIAL HepG2 Assay for human Nuclear Factor I (NFI) (AID 2282989); conditions: HepG2 cis-regulatory reporter, NFI response element transcription; actives raise or lower the signal
# In short: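 Multiplexed cis-reporter system in human HepG2 cells reports native TF activity as reporter mRNA induction 24 h post-dose. Fragments labelled with 6-FAM, HpaI-digested and resolved by capillary electrophoresis; activity fitted both directions versus DMSO.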
# [18] = target: human Retinoic Acid Receptor beta (RARb), RARB (gene 5915) (UniProt P10826); assay: ATG_RARb_TRANS: Attagene TRANS-FACTORIAL HepG2 Assay for human Retinoic Acid Receptor beta (AID 2283004; active = hit-call score of the fitted dose curve at least 0.9, where 1 is the maximum)
# In short: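 Readout is reporter mRNA induction: RNA reverse-transcribed, PCR-amplified, FAM-labelled, HpaI-cut and resolved by capillary electrophoresis. Transiently transfected HepG2 cells carrying exogenous NR–Gal4 chimeras were dosed for 24 h; activity fitted upward relative to DMSO.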
# [19] = target: Retinoic acid receptor alpha (Homo sapiens) (UniProt P10276); assay: ATG_RARa_TRANS: Attagene TRANS-FACTORIAL HepG2 Assay for human Retinoic Acid Receptor alpha (RARa) (AID 2283005; active = hit-call score of the fitted dose curve at least 0.9, where 1 is the maximum)
# In short: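 HepG2 cells transiently transfected with multiple reporter units expressing chimeric RARα-GAL4 fusion, with GAL4-UAS-driven reporters. After 24 h compound exposure, reporter mRNA induction quantified by RT-PCR and capillary electrophoresis with fluorescent labeling; gain-of-signal fitted relative to DMSO control.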
# [20] = target: Cellular tumor antigen p53 (Homo sapiens) (UniProt P04637); assay: ATG_p53_CIS: Attagene CIS-FACTORIAL HepG2 Assay for human p53 Transcription Factor (AID 2282994); conditions: HepG2 p53 cis-element reporter, Attagene mRNA; actives raise or lower the signal
# In short: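 Read-out: reporter mRNA by RT-PCR plus capillary electrophoresis with fluorescence detection. Human HepG2 liver cells carried transfected multi-reporter cis-element constructs, dosed 24 h. Gain or loss of signal fitted bidirectionally against DMSO control.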
# Chain of human Peroxisome Proliferator-activated Receptor delta (PPARd), PPARD (gene 5467) (Q03181 whole entry, looked up, the tested form may be a part): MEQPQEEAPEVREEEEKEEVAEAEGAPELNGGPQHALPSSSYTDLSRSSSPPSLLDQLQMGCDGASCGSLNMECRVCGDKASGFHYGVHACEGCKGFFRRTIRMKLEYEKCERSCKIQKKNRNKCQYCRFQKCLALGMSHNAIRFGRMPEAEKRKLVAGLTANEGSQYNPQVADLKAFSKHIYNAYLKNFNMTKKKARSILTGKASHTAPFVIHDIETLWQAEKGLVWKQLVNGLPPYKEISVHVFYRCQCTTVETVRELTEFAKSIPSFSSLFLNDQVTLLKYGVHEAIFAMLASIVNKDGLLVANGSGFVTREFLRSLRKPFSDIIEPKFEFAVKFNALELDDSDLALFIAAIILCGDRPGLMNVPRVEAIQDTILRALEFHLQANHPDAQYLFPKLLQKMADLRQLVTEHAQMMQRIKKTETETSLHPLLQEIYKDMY
# Chain of human Retinoic Acid Receptor gamma (RARg), RARG (gene 5916) (P13631 whole entry, looked up, the tested form may be a part): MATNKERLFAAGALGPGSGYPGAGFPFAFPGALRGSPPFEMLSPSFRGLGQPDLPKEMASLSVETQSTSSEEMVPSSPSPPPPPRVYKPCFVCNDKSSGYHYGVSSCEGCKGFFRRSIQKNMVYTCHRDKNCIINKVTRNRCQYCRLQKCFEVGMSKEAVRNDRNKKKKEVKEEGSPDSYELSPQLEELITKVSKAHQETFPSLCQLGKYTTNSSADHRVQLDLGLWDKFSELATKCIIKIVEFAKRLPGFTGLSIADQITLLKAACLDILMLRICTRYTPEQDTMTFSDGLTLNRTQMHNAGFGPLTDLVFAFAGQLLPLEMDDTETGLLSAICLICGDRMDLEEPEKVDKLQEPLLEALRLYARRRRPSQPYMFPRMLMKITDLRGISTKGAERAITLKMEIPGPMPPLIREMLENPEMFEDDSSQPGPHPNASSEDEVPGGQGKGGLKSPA
# Chain of Myc proto-oncogene protein (Homo sapiens) (P01106 whole entry, looked up): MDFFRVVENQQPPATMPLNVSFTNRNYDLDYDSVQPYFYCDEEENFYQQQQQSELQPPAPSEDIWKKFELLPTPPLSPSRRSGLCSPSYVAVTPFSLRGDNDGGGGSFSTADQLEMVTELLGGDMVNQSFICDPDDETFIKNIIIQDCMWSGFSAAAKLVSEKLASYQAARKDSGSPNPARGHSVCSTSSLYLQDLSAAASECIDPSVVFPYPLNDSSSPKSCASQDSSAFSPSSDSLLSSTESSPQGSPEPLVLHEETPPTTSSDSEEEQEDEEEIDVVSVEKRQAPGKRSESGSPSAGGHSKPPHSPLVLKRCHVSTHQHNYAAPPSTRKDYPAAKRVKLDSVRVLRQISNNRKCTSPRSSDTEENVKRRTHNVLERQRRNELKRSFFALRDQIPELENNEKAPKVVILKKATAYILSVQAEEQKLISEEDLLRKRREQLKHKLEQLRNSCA
# Chain of Retinoic acid receptor alpha (Homo sapiens) (P10276 whole entry, looked up, the tested form may be a part): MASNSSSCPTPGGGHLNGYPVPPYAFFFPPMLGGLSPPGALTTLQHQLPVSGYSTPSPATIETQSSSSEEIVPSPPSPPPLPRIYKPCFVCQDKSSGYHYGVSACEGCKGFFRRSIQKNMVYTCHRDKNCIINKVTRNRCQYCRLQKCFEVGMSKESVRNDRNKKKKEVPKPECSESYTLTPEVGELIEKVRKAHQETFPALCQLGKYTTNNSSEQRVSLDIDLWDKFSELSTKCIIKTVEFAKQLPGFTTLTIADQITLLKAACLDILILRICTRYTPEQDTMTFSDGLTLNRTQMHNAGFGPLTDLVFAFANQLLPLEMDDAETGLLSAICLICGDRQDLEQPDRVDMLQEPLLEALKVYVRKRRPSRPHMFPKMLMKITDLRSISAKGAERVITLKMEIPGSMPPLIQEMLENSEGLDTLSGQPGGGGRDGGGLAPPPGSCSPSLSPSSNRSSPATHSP
# Chain of Peroxisome proliferator-activated receptor gamma (Homo sapiens) (P37231 whole entry, looked up, the tested form may be a part): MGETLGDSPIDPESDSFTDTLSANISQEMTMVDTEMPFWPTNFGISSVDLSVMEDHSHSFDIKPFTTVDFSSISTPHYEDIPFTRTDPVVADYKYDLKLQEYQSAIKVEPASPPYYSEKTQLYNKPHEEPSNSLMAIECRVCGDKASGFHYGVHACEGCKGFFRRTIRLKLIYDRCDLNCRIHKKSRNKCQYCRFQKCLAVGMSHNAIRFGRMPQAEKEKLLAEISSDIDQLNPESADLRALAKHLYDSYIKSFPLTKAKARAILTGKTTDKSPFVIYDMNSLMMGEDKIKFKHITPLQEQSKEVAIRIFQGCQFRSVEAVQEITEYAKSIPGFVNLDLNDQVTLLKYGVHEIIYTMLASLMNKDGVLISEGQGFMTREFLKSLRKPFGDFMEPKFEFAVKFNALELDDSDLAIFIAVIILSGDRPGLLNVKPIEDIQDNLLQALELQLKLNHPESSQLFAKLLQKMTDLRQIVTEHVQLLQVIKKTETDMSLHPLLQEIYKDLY
# Chain of Nuclear receptor subfamily 1 group I member 2 (Homo sapiens) (O75469 whole entry, looked up, the tested form may be a part): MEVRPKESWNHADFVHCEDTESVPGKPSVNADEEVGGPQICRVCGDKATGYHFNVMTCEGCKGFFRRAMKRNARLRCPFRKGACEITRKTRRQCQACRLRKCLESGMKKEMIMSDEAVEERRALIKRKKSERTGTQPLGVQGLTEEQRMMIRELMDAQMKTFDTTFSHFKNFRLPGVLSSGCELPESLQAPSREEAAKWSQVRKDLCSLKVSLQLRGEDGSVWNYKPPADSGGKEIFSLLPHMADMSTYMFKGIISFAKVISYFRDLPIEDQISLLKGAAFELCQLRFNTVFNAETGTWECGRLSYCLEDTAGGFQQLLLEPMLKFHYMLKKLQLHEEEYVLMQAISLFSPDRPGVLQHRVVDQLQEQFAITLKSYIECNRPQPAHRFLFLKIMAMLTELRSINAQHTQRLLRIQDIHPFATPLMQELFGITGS
# Chain of human Retinoic Acid Receptor beta (RARb), RARB (gene 5915) (P10826 whole entry, looked up, the tested form may be a part): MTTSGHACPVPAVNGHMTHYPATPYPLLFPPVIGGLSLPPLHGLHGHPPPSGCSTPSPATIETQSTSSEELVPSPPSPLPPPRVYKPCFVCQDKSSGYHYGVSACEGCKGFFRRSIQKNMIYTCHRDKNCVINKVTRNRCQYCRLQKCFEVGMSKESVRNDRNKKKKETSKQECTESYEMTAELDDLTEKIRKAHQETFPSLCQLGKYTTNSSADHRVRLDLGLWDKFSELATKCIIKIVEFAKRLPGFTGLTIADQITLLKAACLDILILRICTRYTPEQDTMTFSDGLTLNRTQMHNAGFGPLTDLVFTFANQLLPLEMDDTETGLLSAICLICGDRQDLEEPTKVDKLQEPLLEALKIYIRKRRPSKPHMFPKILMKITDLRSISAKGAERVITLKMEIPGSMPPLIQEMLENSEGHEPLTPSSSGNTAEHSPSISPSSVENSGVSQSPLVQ
# Chain of Nuclear respiratory factor 1 (Homo sapiens) (Q16656 whole entry, looked up): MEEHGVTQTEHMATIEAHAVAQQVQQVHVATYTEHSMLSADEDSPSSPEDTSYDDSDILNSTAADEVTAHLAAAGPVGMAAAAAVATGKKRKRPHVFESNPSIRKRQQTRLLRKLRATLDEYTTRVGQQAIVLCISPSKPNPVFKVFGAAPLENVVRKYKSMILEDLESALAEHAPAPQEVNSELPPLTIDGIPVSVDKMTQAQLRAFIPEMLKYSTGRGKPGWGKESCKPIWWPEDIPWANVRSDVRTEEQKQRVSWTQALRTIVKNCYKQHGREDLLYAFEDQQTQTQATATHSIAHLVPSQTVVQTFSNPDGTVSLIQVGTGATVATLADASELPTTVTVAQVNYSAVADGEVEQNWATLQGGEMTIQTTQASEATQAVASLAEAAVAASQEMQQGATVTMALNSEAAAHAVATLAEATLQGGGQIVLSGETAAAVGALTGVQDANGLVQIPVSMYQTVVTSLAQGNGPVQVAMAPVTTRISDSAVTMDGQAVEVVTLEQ
# Chain of Cellular tumor antigen p53 (Homo sapiens) (P04637 whole entry, looked up): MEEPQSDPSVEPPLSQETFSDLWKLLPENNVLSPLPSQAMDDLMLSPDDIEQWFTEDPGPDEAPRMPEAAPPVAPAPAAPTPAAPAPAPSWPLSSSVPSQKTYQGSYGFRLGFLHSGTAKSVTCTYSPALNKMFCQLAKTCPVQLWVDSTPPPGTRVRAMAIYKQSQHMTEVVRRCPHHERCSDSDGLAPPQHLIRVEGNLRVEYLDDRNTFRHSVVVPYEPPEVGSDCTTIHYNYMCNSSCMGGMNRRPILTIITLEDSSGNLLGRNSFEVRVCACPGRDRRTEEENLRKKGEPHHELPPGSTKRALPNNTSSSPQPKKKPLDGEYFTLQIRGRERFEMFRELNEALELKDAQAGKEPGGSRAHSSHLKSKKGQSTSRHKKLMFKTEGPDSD
# Chain of human Peroxisome Proliferator-activated Receptor alpha (PPARa), PPARA (gene 5465) (Q07869 whole entry, looked up): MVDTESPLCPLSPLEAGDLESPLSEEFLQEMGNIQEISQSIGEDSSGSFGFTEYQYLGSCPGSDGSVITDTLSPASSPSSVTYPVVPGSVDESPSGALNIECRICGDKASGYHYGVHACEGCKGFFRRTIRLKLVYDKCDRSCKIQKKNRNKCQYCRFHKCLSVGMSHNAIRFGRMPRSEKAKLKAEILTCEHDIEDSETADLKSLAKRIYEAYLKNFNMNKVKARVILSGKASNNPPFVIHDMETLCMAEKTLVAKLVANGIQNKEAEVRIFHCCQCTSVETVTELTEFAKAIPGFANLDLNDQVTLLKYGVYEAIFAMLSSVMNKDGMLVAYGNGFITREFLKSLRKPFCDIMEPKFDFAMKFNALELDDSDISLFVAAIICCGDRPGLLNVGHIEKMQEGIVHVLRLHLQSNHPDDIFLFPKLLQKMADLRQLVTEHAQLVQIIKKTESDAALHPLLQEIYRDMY
smiles,measurement,setting,value
OCC(F)(F)C(F)(F)C(F)(F)C(F)F,outcome,[1],inactive
same,outcome,[2],inactive
same,outcome,[3],inactive
same,outcome,[4],inactive
same,outcome,[5],inactive
same,outcome,[6],inactive
same,outcome,[7],inactive
same,outcome,[8],inactive
same,outcome,[9],inactive
same,outcome,[10],inactive
same,outcome,[11],inactive
same,outcome,[12],inactive
same,outcome,[13],inactive
same,outcome,[14],inactive
same,outcome,[15],inactive
same,outcome,[16],inactive
Cc1cc(C)cc(O)c1,outcome,[1],inactive
same,outcome,[17],inactive
same,outcome,[2],inactive
same,outcome,[4],inactive
same,outcome,[10],inactive
same,outcome,[18],inactive
same,outcome,[19],inactive
same,outcome,[14],inactive
same,outcome,[15],inactive
same,outcome,[16],inactive
FC(F)(F)C(F)(F)C(F)(F)C(F)(F)C(F)(F)C(F)(F)C(F)(F)Br,outcome,[1],inactive
same,outcome,[2],inactive
same,outcome,[3],inactive
same,outcome,[4],inactive
same,outcome,[20],inactive
same,outcome,[6],inactive
same,outcome,[7],inactive
same,outcome,[8],inactive
same,outcome,[9],inactive
same,outcome,[10],inactive
same,outcome,[11],inactive
same,outcome,[12],inactive
same,outcome,[19],inactive
same,outcome,[13],inactive
same,outcome,[14],inactive
same,outcome,[15],inactive
same,outcome,[16],inactive
CC(C)=CCCC(C)CCOC(=O)C(C)C (configuration not stated),outcome,[1],inactive
same,outcome,[2],inactive
same,outcome,[3],inactive
same,outcome,[4],inactive
same,outcome,[20],inactive
same,outcome,[10],inactive
same,outcome,[11],inactive
same,outcome,[14],inactive
same,outcome,[15],inactive
C=CC/C=C/C/C=C/C/C=C/C,outcome,[1],inactive
same,outcome,[17],inactive
same,outcome,[2],inactive
same,outcome,[3],inactive
same,outcome,[4],inactive
same,outcome,[6],inactive
same,outcome,[7],inactive
same,outcome,[8],inactive
same,outcome,[9],inactive
same,outcome,[10],inactive
same,outcome,[11],inactive
same,outcome,[12],inactive
same,outcome,[13],inactive
same,outcome,[14],inactive
same,outcome,[15],inactive
same,outcome,[16],inactive
O=C(O)C(F)(F)C(F)(F)C(F)(F)C(F)(F)C(F)(F)C(F)(F)C(F)(F)C(F)(F)C(F)(F)C(F)F,outcome,[17],inactive
same,outcome,[2],inactive
same,outcome,[3],inactive
same,AC50,[4],26.3 µM (active)
same,outcome,[5],inactive
same,outcome,[20],inactive
same,outcome,[6],inactive
same,outcome,[7],inactive
same,AC50,[8],45.2 µM (active)
same,outcome,[8],inactive
same,AC50,[9],29.1 µM (active)
same,outcome,[9],inactive
same,AC50,[10],19.4 µM (active)
same,outcome,[12],inactive
same,outcome,[18],inactive
same,AC50,[13],56.7 µM (active) and 47 µM (active)
same,AC50,[14],25.8 µM (active)
same,AC50,[15],64.5 µM (active)
same,outcome,[16],inactive
C1COCCN1,outcome,[1],inactive
same,outcome,[17],inactive
same,outcome,[2],inactive
same,outcome,[4],inactive
same,outcome,[5],inactive
same,outcome,[20],inactive
same,outcome,[10],inactive
same,outcome,[11],inactive
same,outcome,[18],inactive
same,outcome,[19],inactive
same,outcome,[15],inactive
OCCCC(F)(F)C(F)(F)C(F)(F)C(F)(F)C(F)(F)C(F)(F)C(F)(F)F,AC50,[17],71.1 µM (active) and 267 µM (active)
same,AC50,[2],79.9 µM (active)
same,outcome,[2],inactive
same,AC50,[3],73.6 µM (active)
same,outcome,[3],inactive
same,AC50,[4],67.1 µM (active) and 133 µM (active)
same,AC50,[5],50 µM (active) and 245 µM (active)
same,outcome,[20],inactive
same,AC50,[6],54.8 µM (active) and 21.6 µM (active)
same,AC50,[7],44.8 µM (active) and 43.5 µM (active)
same,AC50,[8],24.3 µM (active) and 20.5 µM (active)
same,AC50,[9],45.2 µM (active) and 43.2 µM (active)
same,outcome,[10],inactive
same,outcome,[11],inactive
same,AC50,[12],45.1 µM (active) and 52.9 µM (active)
same,AC50,[13],10.3 µM (active) and 10.4 µM (active)
same,outcome,[14],inactive
same,outcome,[15],inactive
same,outcome,[16],inactive
